# Source: PubChem (National Center for Advancing Translational Sciences (NCATS))
# Shown are actives, neighbours in structure and some others; about 2% of the full set was active somewhere.
# NPSR antag = neuropeptide S receptor (human) antagonism, cAMP; Q6W5P4; CHO-NPSR cells, cAMP TR-FRET, antagonist mode; Potency, µM (doses to about 38.3 µM), hits mostly inhibitors; actives 1% (n = 220,000); note: nearly all actives have a fitted effect of over 50% in size
# Target sequence (Q6W5P4 whole entry, looked up): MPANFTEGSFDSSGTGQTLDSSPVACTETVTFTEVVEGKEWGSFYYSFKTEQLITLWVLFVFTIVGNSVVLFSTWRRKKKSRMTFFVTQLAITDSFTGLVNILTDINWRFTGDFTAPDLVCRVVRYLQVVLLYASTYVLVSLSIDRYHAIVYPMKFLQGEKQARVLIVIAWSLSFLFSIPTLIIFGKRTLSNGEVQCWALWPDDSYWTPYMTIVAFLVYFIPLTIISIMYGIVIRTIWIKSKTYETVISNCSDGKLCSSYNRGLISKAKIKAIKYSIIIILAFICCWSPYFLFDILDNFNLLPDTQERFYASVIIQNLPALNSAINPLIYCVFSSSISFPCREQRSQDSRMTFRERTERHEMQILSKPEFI
# IL2 activator = activators of IL-2; IL-2 activation reporter assay, cell-based qHTS; stimulated with anti-CD3/CD4/CD28 beads; in transgenic mouse T cells; activation, % (series mostly up to about 46 µM); actives 0.065% (n = 360,000); AID 652025; in the data active = activation above about 50%; inconclusive = mostly about 30% to 49%
#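 Unstimulated transgenic mouse T cells; 60-min compound exposure; bead-based TCR/CD4/CD28 stimulation; 18 h culture, 37 degrees C; dual fluorescence (EGFP, DsRed) plate cytometry.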
# ClpP mod = qHTS Assay for Activators of ClpP | purified B. subtilis ClpP, FRET peptide cleavage, 20 min | Potency, µM (titrated, usually from 57.5 µM) | actives 1.9% (n = 340,000) | ATP-dependent Clp protease proteolytic subunit (Bacillus subtilis (strain 168)), P80244; active = well fitted falling curve with a large enough effect; inconclusive = small, poorly fitted or top-dose-only effect; inactive = no such curve, though single readings can be large or run the other way; note: the source files actives as falling curves though it sought activators and does not explain the sign; nearly all actives have a fitted effect of over 65% in size
# Target sequence (P80244 whole entry, looked up): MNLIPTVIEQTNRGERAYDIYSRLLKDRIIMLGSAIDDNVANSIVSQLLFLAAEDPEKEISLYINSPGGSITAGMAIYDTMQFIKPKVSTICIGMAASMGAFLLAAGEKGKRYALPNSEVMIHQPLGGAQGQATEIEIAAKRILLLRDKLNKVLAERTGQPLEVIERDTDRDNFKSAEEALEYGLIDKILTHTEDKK
#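 ClpP 10 microg/mL final, pH 8 Tris/KCl buffer with BSA, glycerol, Tween-20; compound pinned in; FRET-FV substrate; RT 20 min; Ex320/Em430; ΔFRET vs ADEP 5.8 microM, DMSO, no enzyme.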
# PKM2 act = increases activity of human pyruvate kinase M2. purified PKM2, Kinase-Glo ATP luminescence, activation; response scale: 0% is enzyme alone, no compound. actives 0.34% (n = 260,000). P14618. AID 1631. Potency, µM (top dose mostly 57.5 µM), hits mostly activators; note: nearly all actives have a fitted effect of over 55% in size
#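 ATP formation by purified human PK-M2, quantified via coupled luciferase luminescence after 1 h at room temperature with 0.1 mM ADP and 0.5 mM PEP final.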
# HeLa viability = reduces HeLa cell viability in PKM2 activator counter-screen | shares compounds with PKM2 act | HeLa viability, CellTiter-Glo ATP luminescence, 24 h | activity change, negative = cytotoxicity, % at 57.5 µM | 230 tested, under 10 active | AID 1898
# A number is an active result; n = inactive; u = inconclusive; x = not tested or not shown; [ ] = dose if it differs, or a comment. Unless noted, calls come from the whole dose curve; as a rule, active = well fitted curve in the direction sought with a large enough effect; inconclusive = small, poorly fitted or top-dose-only effect, or another doubt; inactive = no such curve, though single readings can be large; an effect the other way counts as inactive or inconclusive.
SMILES,NPSR antag,IL2 activator,ClpP mod,PKM2 act,HeLa viability
O=c1[nH]c(Cn2nnc(-c3ccccc3)n2)nc2scc(-c3ccccc3)c12,n,n,n,14µM,n
O=S(=O)(c1cccc(F)c1)N1CCN(S(=O)(=O)c2ccc3c(c2)OCCO3)CC1,x,x,x,x,n
O=S(=O)(c1ccc2c(c1)OCCO2)N1CCN(S(=O)(=O)c2cccc[n+]2[O-])CC1,x,x,x,x,n
CCCCNC(=O)CCCCCn1c(=O)[nH]c2cc(C(=O)OC)ccc2c1=O,n,n,n,n,x
CC1=NNC(=O)/C1=C\c1cn(-c2ccccc2)nc1-c1ccc(F)cc1,n,n,n,n,x
COc1cccc(CNC(=O)CCC2CCCN(C(=O)c3cc(C)on3)C2)c1 (stereo not drawn),n,n,n,n,x
N#C/C(=C/c1ccc(N2CCCCC2)cc1)c1cccc(F)c1,n,n,n,n,x
COc1ccc(S(=O)(=O)N2CCC(C(=O)c3ccc4c(c3)OCCO4)CC2)cc1,n,n,n,n,x
NC(=O)CC(NC(=O)Cc1ccc(Cl)cc1)c1ccc(NCCc2ccccc2F)c([N+](=O)[O-])c1 (stereo not drawn),n,n,n,4µM,n
COc1cccc(NC(=O)CSc2nnc3cc(C)nc(N)n23)c1,n,n,x,1.8µM,n
O=S(=O)(c1ccc2c(c1)OCCO2)N1CCN(c2nc3ccccc3s2)CC1,n,n,n,4µM,n
Cc1ccc2nc(/C(C#N)=C\c3ccc(N4CCOCC4)o3)[nH]c2c1,n,u,n,n,x
NC(=O)[C@@H]1CCCNc2c(I)cc([N+](=O)[O-])cc2C(=O)N[C@@H](Cc2ccccc2)C(=O)N[C@@H](Cc2cnc[nH]2)C(=O)N1,n,n,n,n,x
CCc1nc(N2CCOCC2)c(C#N)c2c1CCCC2,n,n,n,n,x
CC(C)C(C(=O)Nc1ncn[nH]1)N1C(=O)c2ccccc2C1=O (stereo not drawn),n,n,n,n,x
COCCNC(=O)c1cc(-c2cccs2)on1,n,n,n,n,x
Cc1c(OC(=O)CNC(=O)OC(C)(C)C)ccc2c3c(c(=O)oc12)CCC3,n,n,n,n,x
Cc1ccc(NC(=O)Cn2sc3nc(C)cc(C)c3c2=O)c(Cl)c1,n,n,n,3.5µM,u
COc1cccc(NC(=O)C(=S)NC2CCCCC2)c1,n,n,n,n,x
COc1cccc(/C=N/NC(=O)CSc2ccccc2C)c1OC,n,n,n,n,x
Cc1ccc(-c2ccnc3nc(-n4cccc4)nn23)o1,n,n,x,n,x
Cc1nc2ccc(NS(=O)(=O)c3ccc(C)c(C)c3)cc2s1,n,n,n,u,x
CCOC(=O)N1CCC(NS(=O)(=O)c2ccc(C)c(Cl)c2)CC1,n,n,x,n,x
COc1cc(NC(=O)c2ccc(C(=O)c3ccccc3)cc2)cc(OC)c1OC,x,n,n,n,x
Cc1ccc(NC(=O)c2ccc(NC(=O)N3CCSc4ncccc43)cc2)cc1Cl,x,x,32µM,x,x
SMILES,NPSR antag,IL2 activator,ClpP mod,PKM2 act,HeLa viability
Cc1cc(NC(=O)c2cnn3c(C(F)(F)F)cc(-c4ccccc4)nc23)no1,u,n,n,3.5µM,n
O=S(=O)(c1c(F)cccc1F)N1CCN(S(=O)(=O)c2c(F)cccc2F)CC1,x,x,x,x,n
COc1cc(NC(=O)CSc2nnc3c(n2)[nH]c2ccc(S(=O)(=O)NC(C)C)cc23)cc(OC)c1OC,n,n,n,0.79µM,n
O=C(CCC1CCCCC1)Nc1nccs1,n,n,n,n,x
COc1ccc(CCC(C)NCC2CCCCC2)cc1 (stereo not drawn),n,n,n,n,x
CCNc1nc(NCC)nc(Oc2ccc(N)cc2)n1,n,n,n,2.5µM,n
O=S(=O)(c1ccc2c(c1)OCCO2)N1CCN(S(=O)(=O)c2ccc3c(c2)OCCO3)CC1,x,x,x,x,n
COc1cccc(C(C)(O)c2nc(-c3ccc(OC)nc3)cs2)c1 (stereo not drawn),x,n,n,x,x
CCc1ccccc1NC(=O)CSc1nnc(CC)c(CC)n1,x,x,n,x,x
CC1CCCCC1NC(=O)Cn1nnc2ccccc2c1=O (stereo not drawn),n,n,n,n,x
COc1ccc(S(=O)(=O)Nc2nc3c(s2)CCCC3)cc1,n,n,x,5µM,n
Cc1ccc2cccc(OCc3nnc(SCC(=O)O)n3C)c2n1,n,n,x,n,x
O=C(Cc1ccc(NC(=O)N2CCSc3ncccc32)cc1)NCc1ccccc1Cl,x,x,n,x,x
CSc1ccccc1C(=O)Nc1ccc(C)c(C)c1,n,n,n,n,x
COc1ccc(S(=O)(=O)NCC2CCCN(C(=O)c3ccccc3)C2)cc1 (stereo not drawn),n,n,n,2.5µM,n
Cc1cccc(N2CCN(CC(O)COCc3cccs3)CC2)c1C (stereo not drawn),n,n,22.4µM,n,x
O=C(c1cnn(C(=O)c2ccccc2F)c1)c1ccccc1O,x,n,n,x,x
Cn1c2ccsc2c2cnn(Cc3ccccc3F)c(=O)c21,x,x,x,x,n
Cc1ccc(NS(=O)(=O)c2ccc3c(c2)CCC(=O)N3)cc1C,n,n,x,0.79µM,u
CCNS(=O)(=O)c1ccc(NC(=O)c2ccc(Cn3cc(Br)cn3)o2)cc1,n,n,n,5µM,n
CC(=O)N1CCCc2cc(S(=O)(=O)N3CCCC(C(=O)Nc4ccc(C)c(C)c4)C3)ccc21 (stereo not drawn),x,x,n,x,x
COc1cccc(CNC(=O)CCC2CCCN(C(=O)c3cc(C4CC4)[nH]n3)C2)c1 (stereo not drawn),n,n,n,3.5µM,n
COC(=O)c1cc2c(s1)c1cnn(Cc3ccccc3F)c(=O)c1n2C,x,x,x,x,n
CCc1nnc(NC(=O)CSc2nnc(-c3ccc(NS(=O)(=O)c4ccccc4)cc3)o2)s1,n,n,n,0.79µM,n
Cc1ccc(-n2nc(C)c3c(C(F)(F)F)cc(-c4cccnc4)nc32)cc1C,x,x,n,x,x
SMILES,NPSR antag,IL2 activator,ClpP mod,PKM2 act,HeLa viability
O=C(c1cc2c(s1)-c1ccccc1OC2)N1CCc2ccccc2C1,n,n,n,n,x
C[C@@H]1CN(S(=O)(=O)c2c(F)cccc2F)CCN1S(=O)(=O)c1ccc2c(c1)OCCO2,x,n,x,x,u
O=S(=O)(NC1CCC(NS(=O)(=O)c2c(F)cccc2F)CC1)c1ccc2c(c1)OCCO2 (stereo not drawn),x,n,x,x,n
CC(=O)c1c(C)[nH]c(C(=O)NCc2ccccc2Cl)c1C,n,n,n,7.9µM,n
CCn1c(SCC(=O)Nc2cccc(O)c2)nc2c1c(=O)n(C)c(=O)n2C,x,n,x,1.1µM,n
CCCC(=O)Nc1cc2nn(-c3ccc(OC)cc3)nc2cc1C,x,x,n,x,x
Cc1cc(C)nc(SCc2csc(-c3ccccc3)n2)n1,n,n,n,n,x
Cc1cc(NC(=O)COC(=O)c2c(Cl)cccc2Cl)no1,x,n,n,x,x
